About 2,700 (4%) of roughly 68,000 compounds showed an effect of 50% or more. The full list was thinned out, with strong results kept by preference.

The values below come from ChEMBL document CHEMBL4513216, “Probing the Open Global Health Chemical Diversity Library for Multistage-Active Starting Points for Next-Generation Antimalarials” (ACS Infect Dis, 2020).

In this test the test system is Plasmodium berghei. Briefly: Screen against P. berghei liver stage (PbLuc), transformed with Luciferase, at 2uM. To be noted: tested at 2 uM. The class given is functional, HepG2.
`O=S(=O)(NCC1OCCc2cn(CC3CCOCC3)nc21)C1CC1` (stereo not drawn): the INHIBITION was found to be 24.43%.

Regarding `CC(C)N(CCNC(=O)N1CCCC(N(C)C)C1)C1CC1` (stereo not drawn), the INHIBITION was determined as 73.01%.

With `COc1ccc(C(=O)C2CCCN(CCc3ccccc3)C2)c(OC)c1` (stereo not drawn), the INHIBITION is reported as -18.81%.

With `CCc1noc(CNC2CCCN(Cc3noc(C4CC4)n3)C2)n1` (stereo not drawn), the INHIBITION was 30.29%.

For the compound `O=C(CN1CCOC(CNc2cccnn2)C1)NCc1cccs1` (stereo not drawn), the INHIBITION is given as -48.41%.

`Cc1nn(C)cc1Cn1c(=O)cnc2ccccc21`: the INHIBITION was 2.82%.

Regarding `CO[C@@H]1CCN(Cc2cnn(C)c2)[C@@H]2CN(Cc3cccnc3)C[C@@H]21`, the INHIBITION worked out at 51.05%.

In the case of `Cc1nc(CN2C[C@@H]3COC[C@]3(COCC(=O)N(C)C)C2)cs1`, the INHIBITION is reported as 23.09%.

`COc1ccc(C(=O)N2CC(c3ccncc3)C2)c(OC)c1OC`: the INHIBITION worked out at 45.56%.

Regarding `CCc1ccc(-c2cc(C(F)(F)F)nc(N3CCC(N)CC3)n2)cc1`, the INHIBITION amounted to 16.36%.

As for `O=C1CC(c2ccncc2)C2(CCN(Cc3cccnc3)CC2)N1` (stereo not drawn), the INHIBITION is -4.26%.

Turning to `Cc1ccnc(NC(=O)c2ccc(Br)o2)c1`, the INHIBITION is 62.51%.

For the compound `CC(C)NC(=O)N1CCOC2(CNC2)C1`, the INHIBITION is reported as 44.13%.

On to `O=C(C1=CCCC1)N1CCC[C@]2(C[C@@H](OCc3ccccn3)CO2)C1`, for which the INHIBITION is recorded as 3.72%.

Regarding `O=C(NCC1CC1)c1ccc(NC(=O)c2ccco2)cc1`, the INHIBITION is given as 24.44%.

As to `Cc1nccn1C1CCCN(C(=O)CCc2nc(C(C)C)no2)C1` (stereo not drawn), the INHIBITION was 21.71%.

With `Cc1cnn(C2CCCN(C(=O)c3sccc3-n3cnnn3)C2)c1` (stereo not drawn), the INHIBITION worked out at 51.21%.

For `CCO[C@@H]1CO[C@@]2(CCCN(S(=O)(=O)c3cccnc3)C2)C1`, the INHIBITION worked out at 27.16%.

`N#Cc1ccc(SCCOCCO)c(F)c1`: the INHIBITION came to 53.63%.

Consider `OC1(CNc2ccccc2)CCNCC1`, for which the INHIBITION is 51.61%.

In the case of `CCc1noc(C)c1C(=O)N1CCCCC1Cn1cc(C)cn1` (stereo not drawn), the INHIBITION is -11.2%.

On to `COc1ccc(NC(=O)NC(C)Cn2cccn2)cn1` (stereo not drawn), for which the INHIBITION was -40.27%.

For the compound `N#CCCN(Cc1cccnc1)C(=O)c1ccc(OCC2CC2)cc1`, the INHIBITION was determined as 56.89%.

Regarding `c1coc(CN2CCn3c(COCC4CC4)nnc3C2)c1`, the INHIBITION is reported as -0.24%.

Consider `N#Cc1ccsc1N1CCC(Sc2ccncc2)C1=O` (stereo not drawn), for which the INHIBITION came to 35.61%.

Regarding `Cc1cnn(CCNCC(O)COc2ccc(Cl)cc2Cl)c1` (stereo not drawn), the INHIBITION was 23.94%.

In the case of `COc1ccc(CC(=O)N2CC[C@@H]3[C@H](CC2)N(C)CCS3(=O)=O)cc1`, the INHIBITION was 24.64%.

Regarding `CN(C)C(=O)COC[C@@H]1CC[C@H]2[C@H](CCN2c2ccccn2)O1`, the INHIBITION came to -3.69%.

Regarding `C[S+]([O-])c1nncn1CC(=O)c1ccc2c(c1)CCC2` (stereo not drawn), the INHIBITION is on record as 61.82%.

Consider `N#Cc1cc(F)c(N2CCC(NS(=O)(=O)c3cccs3)CC2)c(F)c1`, for which the INHIBITION stood at 24.17%.

Take `Cc1cn2c(n1)CCC(NC(=O)CCn1cncn1)C2` (stereo not drawn): the INHIBITION was 19.64%.

In the case of `COc1ccccc1CC(C)(C)C(=O)NCC(=O)Nc1cccnc1`, the INHIBITION is given as -16.15%.

As to `COCCOc1ccccc1NC(C)C(=O)NC(=O)NC(C)(C)C` (stereo not drawn), the INHIBITION is listed as -19.21%.

As to `CN(C)Cc1cnc2n1CCN(C(=O)NCc1ccccc1)CC2`, the INHIBITION turned out to be 53.44%.

`O=C(c1cc(CC2(NCC3CCCCC3)COC2)no1)N1CCCCC1`: the INHIBITION is listed as 54.01%.

As for `CCOCc1nnc(NCc2cccnc2)o1`, the INHIBITION came to 54.29%.

Regarding `Cc1ccc2c(c1)C(=O)NCC1(CCN(C(=O)c3scnc3C)CC1)O2`, the INHIBITION amounted to -2.31%.

For `Cc1cc(N2CCN(Cc3ccsc3)C(CCO)C2)nc(N)n1` (stereo not drawn), the INHIBITION turned out to be 34%.

For `CC(C)C(=O)NCCCn1ncc2c(Cl)cccc21`, the INHIBITION is on record as -7.01%.

In the case of `Cc1cc(C)n(C2CN(CC(O)c3ccc(S(C)(=O)=O)cc3)C2)n1` (stereo not drawn), the INHIBITION is listed as -3.06%.

With `c1ccc([C@@H]2CN(Cc3cccnc3)C[C@H]2c2cc[nH]n2)cc1`, the INHIBITION came out at 50.94%.

Regarding `Cc1nc(C)c(CNC(=O)N2CCc3ccccc3C2CO)s1` (stereo not drawn), the INHIBITION is 5.98%.

Take `O=S(=O)(c1ccccc1)N1CCC2(CCCN2Cc2ccc(Cl)cc2)C1` (stereo not drawn): the INHIBITION turned out to be -28.17%.

For the compound `O=C(Nc1ccc2c(c1)OCO2)N1CCN(CCc2ccccc2)CC1`, the INHIBITION is recorded as 20.76%.

In the case of `O=c1ccc2c(n1CCN1CCCC1)CCN(Cc1ccoc1)CC2`, the INHIBITION is given as -1.79%.

On to `Cc1nc(CN2C(=O)COC3(CCN(CC4CC4)CC3)C2C)cs1` (stereo not drawn), for which the INHIBITION is reported as 35.26%.

`Cc1nccn1-c1nccnc1C1CCN(Cc2ccc(F)cc2)CC1`: the INHIBITION was -42.32%.

On to `CSc1ccc(NCc2csc(CS(C)(=O)=O)n2)cc1F`, for which the INHIBITION is on record as 28.95%.

Take `Cn1cc(CN2CCCC3(CCN(C(=O)c4cnccn4)C3)C2)cn1` (stereo not drawn): the INHIBITION is recorded as -9.96%.

Turning to `CC1CCN(S(=O)(=O)N2CCC(Oc3cnccn3)CC2)CC1`, the INHIBITION is given as 52.82%.

Turning to `CCC(NC1Cc2ccccc2C1)c1ccc(S(C)(=O)=O)cc1` (stereo not drawn), the INHIBITION is recorded as 10.02%.

For the compound `CC[C@@]1(O)CCN(C(=O)CN(C)Cc2ccc(F)cc2)C[C@H]1O`, the INHIBITION turned out to be 25.06%.

As to `CN(Cc1ccc2nsnc2c1)CC1(O)CNCCOC1` (stereo not drawn), the INHIBITION came to -1.57%.

Take `CC(C#N)(NC(=O)COc1ccccc1Br)C1CC1` (stereo not drawn): the INHIBITION amounted to 8.78%.

In the case of `CC(C)(C)c1noc(CCCC(=O)N2CCNC(=O)C2)n1`, the INHIBITION came to -31.79%.

Regarding `c1cncc(CNc2ccccc2-c2nn[nH]n2)c1`, the INHIBITION came out at 27%.

For `c1ccc(SCCN2CCN(CCn3cncn3)CC2)cc1`, the INHIBITION is 30.62%.

Take `CCCn1cc(-c2cc(-c3cnc(OC)nc3)c(C#N)c(N)n2)c(C)n1`: the INHIBITION was 38.61%.

On to `CCN1CC(C(=O)NCc2noc(Cc3ccccc3)n2)CCC1=O` (stereo not drawn), for which the INHIBITION came to -17.86%.

`O=C(NCCCN1CCOCC1)c1ccn(COc2ccc(Br)cc2)n1`: the INHIBITION is recorded as 12.84%.

As to `CCN1CCC(CC(=O)NCCc2nc(C)cc(C)n2)CC1`, the INHIBITION was 3.4%.

With `Cc1ccc2oc([C@H]3CCN(Cc4ccccc4)C3)nc2c1`, the INHIBITION is 45.22%.

Consider `COCCN1CCC(CNC(=O)C2(c3cc(C)cc(C)c3)CC2)CC1`, for which the INHIBITION is recorded as 39.72%.

In the case of `COc1ccc(C(=O)N2CCN(c3cc(CCN)nc(C)n3)CC2)cc1`, the INHIBITION is given as -10.41%.

Take `NC(=O)c1ccc(OCCCN2C[C@H](C3CC3)[C@@H](N)C2)cc1`: the INHIBITION came out at 9.56%.

In the case of `NCc1cnc(Nc2ccccc2)nc1`, the INHIBITION amounted to 16.87%.

Regarding `COCc1nc(C(=O)NS(=O)(=O)c2cc(F)ccc2F)cs1`, the INHIBITION worked out at 29.37%.

Regarding `Cc1nc(C)c(C(=O)N2CCCC(n3ccnc3C)C2)s1` (stereo not drawn), the INHIBITION was 45.49%.

For the compound `CCOc1ccc(Cl)c(C(=O)N(C)C)n1`, the INHIBITION stood at -23.4%.

With `Fc1ccc(NCc2ncc[nH]2)cc1Br`, the INHIBITION was determined as 56.21%.

Take `CCN(Cc1cnn(CC)c1)C(=O)CN1C(=O)CCc2ccccc21`: the INHIBITION amounted to 21%.

On to `Cc1nc2c(C)cccc2cc1C(=O)N1CCC2(CCNCC2)CC1`, for which the INHIBITION stood at -10.67%.

In the case of `Cc1cccc(N2CCN(C(=O)Cc3ccccc3O)C(C)C2)n1` (stereo not drawn), the INHIBITION is 10.49%.

As to `COCCN(Cc1cccc(O)c1)Cc1ccccc1F`, the INHIBITION was 35.48%.

On to `Cn1cccc1C(=O)N1CCO[C@@H]2CN(Cc3ccco3)C[C@@H]2C1`, for which the INHIBITION worked out at 35.64%.

For the compound `c1ccc(Sc2ccc3c(c2)OCO3)c(CNC2=NCCN2)c1`, the INHIBITION came out at 33.59%.

For `O=C(Cn1cccn1)N(CCO)CCSc1ccc(Cl)cc1`, the INHIBITION was found to be -5.53%.

Regarding `Cc1nc(C)n(CC2CCCN(c3ccc(C#N)cn3)C2)n1` (stereo not drawn), the INHIBITION is 13.24%.

Turning to `CNS(=O)(=O)c1ccc(CNC(=O)C2CN(C)CCO2)cc1` (stereo not drawn), the INHIBITION is listed as 33.49%.

Regarding `CCn1nc(C)c(CN(CCOC)C(=O)c2cnc(C)nc2O)c1C`, the INHIBITION stood at 48.68%.

Take `Cc1nn(C)c(N2CCOCC2)c1CNCc1ccnn1C`: the INHIBITION is recorded as 8.06%.

Turning to `c1cc(-c2nnc(C3CCCN(CC4CCCCC4)C3)o2)ccn1` (stereo not drawn), the INHIBITION amounted to 29.48%.

As for `CCOCCN1CCN(CC(=O)N2CCC2)CC1CC` (stereo not drawn), the INHIBITION came out at 53.98%.

Consider `Cn1ccnc1SCCNC1CCN(c2nc3ccccc3s2)CC1`, for which the INHIBITION is given as -11.8%.

`Cc1nc(C)c(C(=O)N2CCc3c(C)cccc32)o1`: the INHIBITION worked out at 43.28%.

Regarding `c1cncc(COCC2CN(Cc3ccco3)Cc3ccnn3C2)c1` (stereo not drawn), the INHIBITION is given as 1.22%.

Take `NC(=O)C1CCN(C(=O)NCc2ccccc2-n2cccn2)C1` (stereo not drawn): the INHIBITION is reported as 32.41%.

For `Cc1cc(C(=O)N2C[C@@H](C(=O)O)[C@H](C(C)C)C2)cs1`, the INHIBITION was -3.66%.

Take `CN(C)CCn1c2c(ccc1=O)CCN(C(=O)c1cccs1)CC2`: the INHIBITION is recorded as 53.27%.

Take `COc1cccn(CC(=O)N(C)CCSC)c1=O`: the INHIBITION is given as 21.97%.

`CCc1c(C)nc2cc(C3CCN(Cc4cccnc4)C3)nn2c1O` (stereo not drawn): the INHIBITION is listed as 31.56%.

As for `CC(C)N(CCO)C(=O)C1CCC(=O)N(CCc2cccc(F)c2)C1` (stereo not drawn), the INHIBITION is listed as 66.74%.

Consider `O=C(c1cccc2cccnc12)N1CCCC(n2ccnc2)C1` (stereo not drawn), for which the INHIBITION is 54.2%.

Regarding `Cc1cc2c(cc1Cl)C=CC1(CCN(CC(=O)N3CCOCC3)CC1)O2`, the INHIBITION is on record as -4.78%.

`O=C(NCc1cccc(F)c1)NCC(O)c1cccc(F)c1` (stereo not drawn): the INHIBITION is -70.27%.

For the compound `CCc1ccc(CN2CCCC(CO)(CCOC)C2)cc1` (stereo not drawn), the INHIBITION is listed as 22.74%.

Turning to `OC(CNCCn1cccn1)c1ccc(C(F)(F)F)cc1` (stereo not drawn), the INHIBITION is given as -33.92%.

For the compound `Cc1ccc(CN(Cc2ccccn2)C(=O)CCC2CCCN(C)C2)s1` (stereo not drawn), the INHIBITION is 50.59%.
